# Laboratory results published in PubChem BioAssay (Tox21).
# “And” between values parts separate entries of the source, which are not always exact repeats. Equal values may be shown once. Records with an inconclusive call do not appear. A call without a number means that no potency is given here. The source holds several records for some structures; these can differ, active in one and inactive in another. The source made the active and inactive calls. Unless noted, calls come from the whole dose curve; as a rule, active = well fitted curve in the direction sought with a large enough effect in the repeat runs; inconclusive = weak or mixed curves; inactive = no such curve, though single readings can be large; an effect the other way counts as inactive or inconclusive.
# Assays:
# [1] = qHTS assay to identify small molecule agonists of H2AX (AID 1224845; active = well fitted activation curve with a large enough effect in the signal ratio in the repeat runs, not every such curve was filed as active; the % refers to the signal ratio)
# Procedure, shortened: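 Phospho-H2AX Ser139 measured by HTRF (ex 320 nm; em 665 and 620 nm) after 24 hr antibody incubation. Compounds, 15 concentrations, 0.76% DMSO, were applied to CHO-K1 cells for 3hr at 37C before lysis.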
# [2] = qHTS assay to identify small molecule agonists of the hypoxia (HIF-1) signaling pathway (AID 1224846; active = well fitted activation curve with a large enough effect in the signal ratio in the repeat runs, not every such curve was filed as active; the % refers to the signal ratio; note: potency is the fitted concentration of half-maximal effect)
# Procedure, shortened: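 HRE-bla ME-180 cells (beta-lactamase reporter under hypoxia response element) were plated at 2,000 cells/well in medium with 0.5% dialyzed FBS, rested 5 hrs, then given compounds in DMSO for 17 hrs at 37C, 5% CO2. Reporter induction was read with CCF4-AM FRET substrate.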
# [3] = qHTS assay to identify small molecule agonists of H2AX - cell viability counter screen (AID 1224847; calls by dose curve; note: nearly all actives have a fitted effect of over 30% in size; note: potency is the fitted concentration of half-maximal effect)
# Procedure, shortened: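 For this counter screen, overnight-attached CHO-K1 cells received test compounds (15 concentrations, 0.76% DMSO final); 3 hr later at 37C, CellTiter-Glo reagent was added and luminescence recorded after 30 min at room temperature.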
# [4] = qHTS assay to identify small molecule antagonists of the estrogen related receptor (ERR) signaling pathway from Tox21 library (AID 1224848); note: nearly all actives have a fitted effect of over 50% in size; note: potency is the fitted concentration of half-maximal effect
# Procedure, shortened: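 Reading was by luminescence 30 min after ONE-Glo addition. Before that, ERR cells at 2,000 per well had rested 6 h at 37 C/5% CO2 and then received pin-tooled compounds in DMSO for 18 h at 37 C.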
# [5] = qHTS assay to identify small molecule agonists of the estrogen related receptor (ERR) signaling pathway from Tox21 library (AID 1224849; calls by dose curve; note: nearly all actives have a fitted effect of over 15% in size); details: ERR reporter cell line, ONE-Glo luciferase, 18 h
# Procedure, shortened: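 ERR reporter cell line (NTP) seeded, rested 6 h at 37 C/5% CO2, then pinned with Tox21 compounds in DMSO. After 18 h at 37 C, ONE-Glo luciferase luminescence was read following 30 min at room temperature.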
# [6] = qHTS RealTime-Glo MT Cell Viability Assay in HepG2 cells - 24 hour (AID 1224867); note: nearly all actives have a fitted effect of over 50% in size; note: potency is the fitted concentration of half-maximal effect
# Procedure, shortened: (§1)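 Cell number in HepG2 cultures estimated from NanoLuc luminescence generated by metabolic reduction of a prosubstrate by living cells. The homogeneous, nonlytic format allowed repeated reads at 0, 8, 16, 24, 32 and 40 h of compound exposure.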
# [7] = qHTS RealTime-Glo MT Cell Viability Assay in HEK293 cells - 32 hour (AID 1224868); note: nearly all actives have a fitted effect of over 50% in size; note: potency is the fitted concentration of half-maximal effect
# Procedure, shortened: (§2)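 Homogeneous bioluminescent viability format in HEK293 cells (600 cells/well). Following 5 h at 37 C/5% CO2, 23 nL compound was pintooled; the signal was measured repeatedly during 40 h incubation.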
# [8] = A CellTox Green Cytotoxicity Assay to monitor cytotoxicity in HEK293 cells - 0 hour (AID 1224869); note: nearly all actives have a fitted effect of over 50% in size
# Procedure, shortened: (§3)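 HEK293 cells premixed with CellTox Green dye were seeded at 600 cells/well and left 5 h at 37 C/5% CO2 before pin transfer of 23 nL compound in DMSO. Fluorescence from dye bound to dead-cell DNA was read during 40 h treatment.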
# [9] = qHTS RealTime-Glo MT Cell Viability Assay in HepG2 cells - 40 hour (AID 1224870); note: nearly all actives have a fitted effect of over 50% in size; note: potency is the fitted concentration of half-maximal effect
# Procedure, shortened: (§4)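 Real-time viability: cells seeded at 600 per well together with NanoLuc and cell-permeant prosubstrate, compounds added after 5 h incubation. Luminescence tracked at 0, 8, 16, 24, 32 and 40 h of exposure.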
# [10] = A CellTox Green Cytotoxicity Assay to monitor cytotoxicity in HEK293 cells - 40 hour (AID 1224871); note: nearly all actives have a fitted effect of over 45% in size; note: potency is the fitted concentration of half-maximal effect
# Procedure, shortened: as §3
# [11] = qHTS RealTime-Glo MT Cell Viability Assay in HEK293 cells - 16 hour (AID 1224872); note: nearly all actives have a fitted effect of over 50% in size; note: potency is the fitted concentration of half-maximal effect
# Procedure, shortened: as §2
# [12] = qHTS RealTime-Glo MT Cell Viability Assay in HepG2 cells - 8 hour (AID 1224873); note: nearly all actives have a fitted effect of over 55% in size; note: potency is the fitted concentration of half-maximal effect
# Procedure, shortened: as §4
# [13] = qHTS RealTime-Glo MT Cell Viability Assay in HEK293 cells - 40 hour (AID 1224874); details: RealTime-Glo luminescence; max response: stronger effect = lower value; note: nearly all actives have a fitted effect of over 50% in size; note: potency is the fitted concentration of half-maximal effect
# Procedure, shortened: (§5)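 HEK293 cells mixed with RealTime-Glo reagents (NanoLuc plus cell-permeant prosubstrate) at 600 cells/well, preincubated 5 h at 37 C/5% CO2, then given 23 nL compound in DMSO. Nonlytic luminescence from viable cells was read at 0, 8, 16, 24, 32 and 40 h.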
# [14] = A CellTox Green Cytotoxicity Assay to monitor cytotoxicity in HEK293 cells - 24 hour (AID 1224875); note: nearly all actives have a fitted effect of over 45% in size; note: potency is the fitted concentration of half-maximal effect
# Procedure, shortened: as §3
# [15] = A CellTox Green Cytotoxicity Assay to monitor cytotoxicity in HepG2 cells - 16 hour (AID 1224876); note: nearly all actives have a fitted effect of over 45% in size
# Procedure, shortened: (§6)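 HepG2 cells were seeded together with the CellTox Green dye at 600 cells/well, left 5 h at 37 C/5% CO2, then given compounds in DMSO. Fluorescence from dye bound to dead-cell DNA was read repeatedly over 40 h of treatment at 37 C.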
# [16] = A CellTox Green Cytotoxicity Assay to monitor cytotoxicity in HepG2 cells - 24 hour (AID 1224878); note: nearly all actives have a fitted effect of over 45% in size; note: potency is the fitted concentration of half-maximal effect
# Procedure, shortened: as §6
# [17] = A CellTox Green Cytotoxicity Assay to monitor cytotoxicity in HepG2 cells - 40 hour (AID 1224879); note: nearly all actives have a fitted effect of over 40% in size; note: potency is the fitted concentration of half-maximal effect
# Procedure, shortened: as §6
# [18] = A CellTox Green Cytotoxicity Assay to monitor cytotoxicity in HEK293 cells - 32 hour (AID 1224881); note: nearly all actives have a fitted effect of over 40% in size; note: potency is the fitted concentration of half-maximal effect
# Procedure, shortened: as §3
# [19] = qHTS RealTime-Glo MT Cell Viability Assay in HepG2 cells - 32 hour (AID 1224877); note: nearly all actives have a fitted effect of over 55% in size; note: potency is the fitted concentration of half-maximal effect
# Procedure, shortened: as §1
# [20] = qHTS RealTime-Glo MT Cell Viability Assay in HEK293 cells - 0 hour (AID 1224880); note: nearly all actives have a fitted effect of over 45% in size; note: potency is the fitted concentration of half-maximal effect
# Procedure, shortened: as §5
# [21] = at 92.4 µM (top of the series) unless noted
compound,measurement,setting,value
Clc1ccc2nsnc2c1NC1=NCCN1,Potency,[1],inactive
same,Potency,[2],inactive
same,Potency,[3],inactive
same,Potency,[4],inactive
same,"activity change, positive = activation",[5]; [21],-5.33% [at 42.5 µM] (inactive)
same,Potency,[6],inactive
same,Potency,[7],inactive
same,Potency,[8],inactive
same,Potency,[9],inactive
same,Potency,[10],inactive
same,Potency,[11],inactive
same,Potency,[12],inactive
same,max response,[13],0.404% (inactive)
same,Potency,[14],inactive
same,Potency,[15],inactive
same,Potency,[16],inactive
same,Potency,[17],inactive
same,Potency,[18],inactive
COC(=O)C1=C(C)NC(C)=C(C(=O)OCC(C)C)C1c1ccccc1[N+](=O)[O-] (centres undefined),Potency,[1],inactive
same,Potency,[2],inactive
same,Potency,[3],127 µM (active) and inactive
same,Potency,[4],12.2 µM (active) and 21.1 µM (active)
same,"activity change, positive = activation",[5]; at 42.5 µM (top of the series),-46.2% (inactive)
same,"activity change, positive = activation",[5]; at 92.4 µM (top of the series),-62.2% (inactive)
same,Potency,[6],49 µM (active)
same,Potency,[7],21.9 µM (active)
same,Potency,[8],inactive
same,Potency,[9],49 µM (active) and inactive
same,Potency,[10],49 µM (active) and inactive
same,Potency,[11],38.9 µM (active)
same,Potency,[12],43.6 µM (active)
same,Potency,[13],19.5 µM (active) and 23.9 µM (active)
same,Potency,[14],inactive
same,Potency,[15],inactive
same,Potency,[19],49 µM (active)
same,Potency,[17],inactive
same,Potency,[20],21.3 µM (active)
same,Potency,[18],49 µM (active) and inactive
CCCCCCCCCCC=O,Potency,[1],inactive
same,Potency,[2],inactive
same,Potency,[3],inactive
same,Potency,[4],inactive
same,"activity change, positive = activation",[5]; [21],0.203% (inactive)
same,Potency,[6],inactive
same,Potency,[7],inactive
same,Potency,[8],inactive
same,Potency,[9],inactive
same,Potency,[10],inactive
same,Potency,[11],inactive
same,Potency,[12],inactive
same,max response,[13],2.14% (inactive)
same,Potency,[14],inactive
same,Potency,[15],inactive
same,Potency,[19],inactive
same,Potency,[16],inactive
same,Potency,[17],inactive
same,Potency,[20],inactive
same,Potency,[18],inactive
Cc1cc(N)c(S(=O)(=O)O)cc1Cl,Potency,[1],inactive
same,Potency,[2],inactive
same,Potency,[3],inactive
same,Potency,[4],inactive
same,"activity change, positive = activation",[5]; [21],5.22% (inactive)
same,Potency,[6],inactive
same,Potency,[7],inactive
same,Potency,[8],inactive
same,Potency,[9],inactive
same,Potency,[10],inactive
same,Potency,[11],inactive
same,Potency,[12],inactive
same,max response,[13],1.42% (inactive)
same,Potency,[14],inactive
same,Potency,[15],inactive
same,Potency,[19],inactive
same,Potency,[16],inactive
same,Potency,[17],inactive
same,Potency,[20],inactive
same,Potency,[18],inactive
CCC1=C[C@@H]2CN(C1)Cc1c([nH]c3ccccc13)[C@@](C(=O)OC)(c1cc3c(cc1OC)N(C)[C@H]1[C@@](O)(C(=O)OC)[C@H](OC(C)=O)[C@]4(CC)C=CCN5CC[C@]31[C@@H]54)C2,Potency,[1],inactive
same,Potency,[2],inactive
same,Potency,[3],inactive
same,Potency,[4],18.8 µM (active)
same,"activity change, positive = activation",[5]; [21],-48.8% [at 42.5 µM] (inactive)
same,Potency,[7],0.0151 µM (active)
same,Potency,[8],inactive
same,Potency,[11],23.9 µM (active)
same,Potency,[13],6.7 nM (active)
same,Potency,[14],inactive
same,Potency,[17],inactive
same,Potency,[18],inactive
CCCC/C=C/CCCCO,Potency,[1],inactive
same,Potency,[2],inactive
same,Potency,[3],inactive
same,Potency,[6],inactive
same,Potency,[7],inactive
same,Potency,[8],inactive
same,Potency,[9],inactive
same,Potency,[10],inactive
same,Potency,[11],inactive
same,Potency,[12],inactive
same,max response,[13],5.87% (inactive)
same,Potency,[14],inactive
same,Potency,[15],inactive
same,Potency,[19],inactive
same,Potency,[16],inactive
same,Potency,[17],inactive
same,Potency,[20],inactive
same,Potency,[18],inactive
Cc1cc(=O)oc2cc(N(C)C)ccc12,Potency,[1],inactive
same,Potency,[2],49 µM (active)
same,Potency,[3],inactive
same,Potency,[4],inactive
same,Potency,[8],inactive
same,Potency,[9],inactive
same,Potency,[10],inactive
same,Potency,[14],inactive
same,Potency,[15],inactive
same,Potency,[16],inactive
same,Potency,[17],inactive
same,Potency,[18],inactive
COc1cc(/C=C/C(=O)O[C@H]2CC[C@]34C[C@]35CC[C@]3(C)[C@@H]([C@H](C)CCC=C(C)C)CC[C@@]3(C)[C@@H]5CC[C@H]4C2(C)C)ccc1O,Potency,[1],inactive
same,Potency,[2],inactive
same,Potency,[3],inactive
same,Potency,[4],inactive
same,"activity change, positive = activation",[5]; [21],-5.43% [at 42.5 µM] (inactive)
same,Potency,[6],inactive
same,Potency,[7],inactive
same,Potency,[8],inactive
same,Potency,[9],inactive
same,Potency,[10],inactive
same,Potency,[11],inactive
same,Potency,[12],inactive
same,max response,[13],1.32% (inactive)
same,Potency,[14],inactive
same,Potency,[19],inactive
same,Potency,[16],inactive
same,Potency,[17],inactive
same,Potency,[20],inactive
same,Potency,[18],inactive
Cc1c(C)c2c(c(C)c1O)CCC(C)(COc1ccc(CC3SC(=O)NC3=O)cc1)O2 (centres undefined),Potency,[1],inactive
same,Potency,[2],inactive
same,Potency,[3],inactive
same,Potency,[6],inactive
same,Potency,[7],38.9 µM (active)
same,Potency,[8],inactive
same,Potency,[9],inactive
same,Potency,[10],inactive
same,Potency,[11],43.6 µM (active)
same,Potency,[12],inactive
same,Potency,[13],43600 nM (active)
same,Potency,[14],inactive
same,Potency,[15],inactive
same,Potency,[19],inactive
same,Potency,[16],inactive
same,Potency,[17],inactive
same,Potency,[20],inactive
same,Potency,[18],inactive
CCCCN1C(=O)[C@@H]([C@H](O)C2CCCCC2)NC(=O)C12CCN(Cc1ccc(Oc3ccc(C(=O)O)cc3)cc1)CC2,Potency,[1],inactive
same,Potency,[2],inactive
same,Potency,[3],inactive
same,"activity change, positive = activation",[5]; [21],-19.3% (inactive)
same,Potency,[6],inactive
same,Potency,[7],inactive
same,Potency,[8],inactive
same,Potency,[9],inactive
same,Potency,[10],inactive
same,Potency,[11],inactive
same,Potency,[12],inactive
same,Potency,[14],inactive
same,Potency,[15],inactive
same,Potency,[19],inactive
same,Potency,[16],inactive
same,Potency,[17],inactive
same,Potency,[18],inactive
O=C(O)c1c(Cl)cccc1Cl,Potency,[1],inactive
same,Potency,[2],inactive
same,Potency,[3],inactive
same,Potency,[6],inactive
same,Potency,[7],inactive
same,Potency,[8],inactive
same,Potency,[9],inactive
same,Potency,[10],inactive
same,Potency,[11],inactive
same,Potency,[12],inactive
same,max response,[13],1.14% (inactive)
same,Potency,[14],inactive
same,Potency,[19],inactive
same,Potency,[16],inactive
same,Potency,[17],inactive
same,Potency,[20],inactive
same,Potency,[18],inactive
CC(C)(C)c1ccc(C(=O)O)cc1,Potency,[1],inactive
same,Potency,[2],inactive
same,Potency,[3],inactive
same,Potency,[6],inactive
same,Potency,[7],inactive
same,Potency,[8],inactive
same,Potency,[9],inactive
same,Potency,[10],inactive
same,Potency,[11],inactive
same,Potency,[12],inactive
same,max response,[13],-13.2% (inactive)
same,Potency,[14],inactive
same,Potency,[19],inactive
same,Potency,[16],inactive
same,Potency,[17],inactive
same,Potency,[20],inactive
same,Potency,[18],inactive
Cc1ccc(O)c(C(C)(C)C)c1,Potency,[1],inactive
same,Potency,[2],inactive
same,Potency,[3],89.6 µM (active)
same,Potency,[6],inactive
same,Potency,[7],inactive
same,Potency,[8],inactive
same,Potency,[9],inactive
same,Potency,[10],43.6 µM (active)
same,Potency,[11],inactive
same,Potency,[12],inactive
same,max response,[13],-17.7% (inactive) and -1.19% (inactive)
same,Potency,[14],48.9 µM (active)
same,Potency,[16],43.6 µM (active) and 34.7 µM (active)
same,Potency,[17],43.6 µM (active) and 34.7 µM (active)
same,Potency,[20],inactive
same,Potency,[18],43.6 µM (active)
